The record followed here is PubChem BioAssay.

“And” between values parts separate entries of the source, which are not always exact repeats. Equal entries are not always repeated. Results filed as inconclusive are left out. For part of these data: Results with a measured potency or affinity are listed apart. The source made the active and inactive calls. Unless noted, the rule behind the calls is not given here.

Experiment [1] has as its system Aerobactin synthetase IucA (Klebsiella pneumoniae hvKP1). Nature of the experiment: IucA enzyme inhibition, primary screen, biochemical, Spectrum library (AID 1346200).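 Note: 100% = wells without compound and 0% = wells lacking enzyme.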 As to conditions: malachite green pyrophosphate, A620, at 8 µM, stronger effect = lower value.
For experiment [2], the system named is Aerobactin synthetase IucA (Klebsiella pneumoniae, hypervirulent). Nature of the experiment: biochemical IucA inhibition screen of LOPAC library by absorbance (AID 1346212).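 Note: 100% = no compound wells and 0% = no enzyme wells.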 As to conditions: IucA enzyme assay, absorbance (OD) readout; stronger effect = lower value;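 tested at 8 µM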.
Experiment [3] can be described thus: blockers of cellular phospholipid synthesis – cell-based, LOPAC library, screen 4, primary screen (AID 1347384). As to conditions: animal cells, phospholipid biosynthesis inhibition screen; at 10 µM.
Experiment [4] in a line: blockers of polyQ-driven CASP3 activation – cell-based (AID 1583). The note with it: polyglutamine-induced caspase-3 activation, cell assay; stronger effect = higher value;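 tested at 10 µM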.
A short description of experiment [5]: yeast 75Q aggregation reduction – 75Q-TubU reporter (AID 1593). As to conditions: Yeast 75Q polyglutamine aggregation reporter.
Experiment [6] in a line: restoration of touch response, mutant HTT neurons – whole organism, C. elegans mechanosensory neurons, N-terminal huntingtin (AID 1599). The note with it: C. elegans polyQ-huntingtin mechanosensory neurons, stronger effect = higher value.
Experiment [7] in a line: blockers of cytochrome c efflux from mitochondria – biochemical, purified mitochondria (AID 1603).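 Note: mouse liver mitochondria challenged with calcium chloride; signal normalized to the plate average as 100%.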 As to conditions: stronger effect = lower value.
Experiment [8] can be described thus: polyglutamine aggregate formation blockers (AID 1604). The note with it: polyglutamine-induced protein aggregation inhibition assay; stronger effect = higher value; tested at 2.5 µM.
A short description of experiment [9]: glutamate transport activators, MN-1 cells, MN-1 cell line (AID 1612).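 Note: tested at 1 µM final; 0% = mean of DMSO vehicle wells on each plate; positive means more glutamate uptake than control and negative means less.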 The note with it: MN-1 motor neuron cells, stronger effect = higher value.
Experiment [10] can be described thus: GFP-Q80 aggregate reduction, neuronal-like cells, cell-based, NGF-treated PC12, GFPQ80 (AID 1614).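 Note: lower means fewer inclusions and 0 means no inclusions at all.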 As to conditions: PC12 NGF-treated GFP-polyQ80 inclusion reduction.
Experiment [11] in a line: 75Q-TubH aggregate inhibition, S. cerevisiae, yeast (AID 1616). As to conditions: S. cerevisiae 75Q-TubH polyglutamine aggregation suppression; stronger effect = higher value.
A short description of experiment [12]: viability loss with induced miR-34 in A549 – imaging, A549 dox-inducible miR-34, nuclei and caspase counts, primary screen (AID 1347080;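 active = compounds whose cell count with miR-34 switched on is under 0.7 times the count with it off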). The note with it: A549 miR-34 inducible, Hoechst nuclei count, 48 h.
The target of experiment [13] is Huntingtin (Homo sapiens) (UniProt P42858). Nature of the experiment: mutant huntingtin aggregation blockers – QA1, dose response (AID 1584). The note with it: in vitro mutant huntingtin aggregation assay; confirmation test; at 10 µM; stronger effect = lower value.
Chain of Huntingtin (Homo sapiens) (P42858 whole entry, looked up, the tested form may be a part): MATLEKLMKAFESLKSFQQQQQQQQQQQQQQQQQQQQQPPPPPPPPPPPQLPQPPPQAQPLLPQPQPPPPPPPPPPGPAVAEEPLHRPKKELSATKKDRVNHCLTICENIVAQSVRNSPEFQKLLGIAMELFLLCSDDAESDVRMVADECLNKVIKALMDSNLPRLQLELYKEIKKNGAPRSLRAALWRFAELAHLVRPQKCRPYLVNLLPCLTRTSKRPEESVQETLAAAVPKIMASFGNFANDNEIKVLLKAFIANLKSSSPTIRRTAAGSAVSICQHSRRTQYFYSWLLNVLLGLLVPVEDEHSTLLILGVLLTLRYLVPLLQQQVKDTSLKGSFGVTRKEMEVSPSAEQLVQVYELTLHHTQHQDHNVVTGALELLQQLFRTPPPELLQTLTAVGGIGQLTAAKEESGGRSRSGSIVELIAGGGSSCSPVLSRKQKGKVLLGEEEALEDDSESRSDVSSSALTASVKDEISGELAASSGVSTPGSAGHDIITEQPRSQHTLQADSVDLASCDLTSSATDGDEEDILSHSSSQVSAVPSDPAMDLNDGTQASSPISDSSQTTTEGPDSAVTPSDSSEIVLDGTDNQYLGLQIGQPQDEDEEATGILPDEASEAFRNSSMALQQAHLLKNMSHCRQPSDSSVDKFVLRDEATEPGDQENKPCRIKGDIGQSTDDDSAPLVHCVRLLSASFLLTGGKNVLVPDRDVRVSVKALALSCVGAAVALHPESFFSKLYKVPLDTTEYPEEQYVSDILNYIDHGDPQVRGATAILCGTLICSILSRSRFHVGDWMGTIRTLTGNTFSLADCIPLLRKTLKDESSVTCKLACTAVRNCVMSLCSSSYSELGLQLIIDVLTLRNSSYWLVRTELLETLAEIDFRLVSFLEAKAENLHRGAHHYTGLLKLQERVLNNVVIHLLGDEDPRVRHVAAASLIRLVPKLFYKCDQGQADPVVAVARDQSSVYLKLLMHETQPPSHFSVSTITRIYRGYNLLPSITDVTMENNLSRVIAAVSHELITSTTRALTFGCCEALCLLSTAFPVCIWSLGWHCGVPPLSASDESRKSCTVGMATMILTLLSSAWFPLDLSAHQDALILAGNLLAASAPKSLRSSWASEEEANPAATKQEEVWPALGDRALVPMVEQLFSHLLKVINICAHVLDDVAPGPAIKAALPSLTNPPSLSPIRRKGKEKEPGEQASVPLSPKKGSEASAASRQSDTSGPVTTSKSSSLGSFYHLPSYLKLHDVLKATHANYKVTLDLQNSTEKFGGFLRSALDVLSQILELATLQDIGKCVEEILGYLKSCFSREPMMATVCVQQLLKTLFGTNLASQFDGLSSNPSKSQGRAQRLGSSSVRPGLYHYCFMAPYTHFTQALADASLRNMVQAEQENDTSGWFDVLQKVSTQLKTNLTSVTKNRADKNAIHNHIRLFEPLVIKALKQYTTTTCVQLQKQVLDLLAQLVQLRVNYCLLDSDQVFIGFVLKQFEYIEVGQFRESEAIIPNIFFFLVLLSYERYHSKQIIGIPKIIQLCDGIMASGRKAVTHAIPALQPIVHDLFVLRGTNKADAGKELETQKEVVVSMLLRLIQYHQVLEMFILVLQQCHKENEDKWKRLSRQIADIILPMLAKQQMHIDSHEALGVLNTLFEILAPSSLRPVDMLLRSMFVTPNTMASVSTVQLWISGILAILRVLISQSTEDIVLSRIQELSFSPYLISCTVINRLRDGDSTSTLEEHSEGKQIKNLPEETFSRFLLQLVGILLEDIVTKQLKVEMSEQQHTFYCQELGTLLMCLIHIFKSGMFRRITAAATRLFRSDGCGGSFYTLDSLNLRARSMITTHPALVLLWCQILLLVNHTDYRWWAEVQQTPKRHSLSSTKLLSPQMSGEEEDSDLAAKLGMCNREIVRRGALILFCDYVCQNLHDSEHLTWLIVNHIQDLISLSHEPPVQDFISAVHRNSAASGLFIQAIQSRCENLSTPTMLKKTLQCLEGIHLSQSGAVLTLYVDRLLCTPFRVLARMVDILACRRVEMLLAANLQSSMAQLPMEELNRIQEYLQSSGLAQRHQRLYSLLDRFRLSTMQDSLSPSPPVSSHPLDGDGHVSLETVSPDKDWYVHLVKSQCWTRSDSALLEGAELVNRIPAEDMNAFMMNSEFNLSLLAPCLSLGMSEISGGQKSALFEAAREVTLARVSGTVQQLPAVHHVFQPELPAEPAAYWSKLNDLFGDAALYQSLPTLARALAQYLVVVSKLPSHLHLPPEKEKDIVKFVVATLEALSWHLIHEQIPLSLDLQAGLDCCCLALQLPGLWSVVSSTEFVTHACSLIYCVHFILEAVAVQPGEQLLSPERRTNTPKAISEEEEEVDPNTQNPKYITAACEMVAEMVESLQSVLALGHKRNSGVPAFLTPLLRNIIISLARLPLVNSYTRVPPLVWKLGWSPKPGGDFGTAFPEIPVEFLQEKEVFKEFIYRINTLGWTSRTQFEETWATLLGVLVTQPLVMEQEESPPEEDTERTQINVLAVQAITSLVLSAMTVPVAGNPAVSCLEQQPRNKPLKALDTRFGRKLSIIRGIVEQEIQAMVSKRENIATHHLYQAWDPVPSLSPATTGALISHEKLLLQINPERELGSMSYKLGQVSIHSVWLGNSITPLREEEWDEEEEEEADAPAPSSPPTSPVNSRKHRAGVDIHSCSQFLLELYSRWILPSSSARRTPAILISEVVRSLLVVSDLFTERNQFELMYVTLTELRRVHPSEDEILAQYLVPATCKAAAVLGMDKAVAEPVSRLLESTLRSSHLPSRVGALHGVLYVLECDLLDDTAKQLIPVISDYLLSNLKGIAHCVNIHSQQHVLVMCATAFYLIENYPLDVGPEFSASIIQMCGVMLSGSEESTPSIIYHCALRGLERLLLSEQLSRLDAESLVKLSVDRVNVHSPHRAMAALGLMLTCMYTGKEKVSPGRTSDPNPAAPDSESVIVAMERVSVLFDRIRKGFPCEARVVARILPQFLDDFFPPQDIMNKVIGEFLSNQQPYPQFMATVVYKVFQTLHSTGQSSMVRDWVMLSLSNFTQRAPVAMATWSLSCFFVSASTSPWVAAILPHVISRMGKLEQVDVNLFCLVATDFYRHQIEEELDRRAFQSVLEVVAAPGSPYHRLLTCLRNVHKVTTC
Experiment [14] addresses Mitogen-activated protein kinase 7 (Homo sapiens) (UniProt Q13164). The experiment can be described thus: Gal4-ERK5 driven luciferase induction – cell-based, HTS, primary screen (AID 1508626;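 active = luciferase signal above three times the same-plate solvent-only control wells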;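 note: luciferase driven by Gal4-ERK5 fusion binding five Gal4 sites before minimal TATA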). As to conditions: HeLa Gal4-ERK5 transactivation, 18 h, at 5 µM, stronger effect = higher value.
Experiment [15] can be described thus: P. berghei load reduction in hepatocytes – cell-based, HepG2, luciferase luminescence, HepG2 viability, primary screen (AID 624349; in the data active = parasite load remaining mostly below about 12%, no sharp cut-off; inactive = mostly above about 10%;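 note: 100% = mean of DMSO negative control wells on the same plate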). The note with it: P. berghei liver stage in HepG2, luciferase luminescence, concentration not given here; parasite load remaining: stronger effect = lower value; viability: measured here: HepG2 viability without parasites.
Experiment [16] deals with ATP-dependent translocase ABCB1 (Homo sapiens) (UniProt P08183). The experiment can be described thus: P-glycoprotein substrate transport blockade – cell-based (AID 377; in the data active = fluorescence slope change above about 50%). As to conditions: MDR1-expressing cells, fluorescent substrate accumulation slope; stronger effect = higher value; concentration not given here.
The nature of experiment [17]: compounds altering viability of human ES cells (AID 493140).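 Note: cells exposed to compounds for four days before counting.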 As to conditions: human embryonic stem cell survival screen; stronger effect = higher value.
The mark [18] stands for this setting: measured here: relative caspase fold change +Dox/-Dox.
The mark [19] stands for this setting: measured here: total cells with miR-34 induction, stronger effect = lower value.
[20] abbreviates: measured here: total cells without miR-34 induction.

Chain of Mitogen-activated protein kinase 7 (Homo sapiens) (Q13164 whole entry, looked up, the tested form may be a part): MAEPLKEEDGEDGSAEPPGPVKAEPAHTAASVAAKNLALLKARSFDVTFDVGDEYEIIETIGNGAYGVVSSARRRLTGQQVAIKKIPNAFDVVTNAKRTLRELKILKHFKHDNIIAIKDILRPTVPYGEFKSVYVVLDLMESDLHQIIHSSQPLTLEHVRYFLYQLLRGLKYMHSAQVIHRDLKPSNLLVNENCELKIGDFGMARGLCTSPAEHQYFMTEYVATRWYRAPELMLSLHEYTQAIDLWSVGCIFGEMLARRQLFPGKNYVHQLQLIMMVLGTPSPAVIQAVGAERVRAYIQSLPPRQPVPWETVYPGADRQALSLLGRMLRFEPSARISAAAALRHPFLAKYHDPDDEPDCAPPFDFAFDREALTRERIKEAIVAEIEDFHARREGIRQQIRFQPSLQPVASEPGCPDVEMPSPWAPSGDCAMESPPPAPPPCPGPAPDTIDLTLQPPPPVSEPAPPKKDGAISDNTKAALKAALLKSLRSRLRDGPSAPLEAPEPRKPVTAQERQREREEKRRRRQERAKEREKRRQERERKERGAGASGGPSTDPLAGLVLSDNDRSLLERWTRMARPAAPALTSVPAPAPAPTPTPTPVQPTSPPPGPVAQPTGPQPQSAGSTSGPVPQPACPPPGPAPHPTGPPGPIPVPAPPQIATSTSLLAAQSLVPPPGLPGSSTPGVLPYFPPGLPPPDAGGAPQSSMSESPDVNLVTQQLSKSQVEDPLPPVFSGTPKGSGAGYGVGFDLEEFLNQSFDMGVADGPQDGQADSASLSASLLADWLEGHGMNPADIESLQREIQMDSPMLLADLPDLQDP

In the case of `O=C(/C=C/c1ccc(O)cc1)c1ccc(O)cc1O`, the activity remaining in experiment [1] was 98.7% (inactive). The remaining activity in experiment [2] was 93.6% (inactive).

As for `CN1CCN(CCCN2c3ccccc3Sc3ccc(Cl)cc32)CC1`, the activity remaining in [1] is 123% (inactive). Moreover, the remaining activity in [2] is 86.1% (inactive). Moreover, in [3], the outcome was inactive.

Take `COc1cc([C@@H]2c3cc4c(cc3[C@H](O)[C@H]3COC(=O)[C@H]23)OCO4)cc(OC)c1OC`: in [4], the inhibition was -31.7%. The score in experiment [5] is 0.81. In experiment [6], this molecule registered a rescue above control of -13.8. For the same molecule, the cytochrome c release ratio in [7] turned out to be 1.06. The inhibition of aggregation in [8] worked out at 58.9%. In addition, in experiment [9], the glutamate uptake change turned out to be 21.3%. Also, the inclusion score in experiment [10] was 2. The molecule further showed an aggregation suppression score in experiment [11] of 0.784. Besides, the activity remaining in experiment [1] is 102% (inactive). Moreover, the remaining activity in experiment [2] is 124% (inactive).

Turning to `C[N+]1(C)C2CC(OC(=O)[C@@H](CO)c3ccccc3)CC1C1OC12` (stereo partly drawn), the activity remaining in experiment [1] is 102% (inactive). Besides, the fold change in experiment [12] (stronger effect = lower value) is 0.839 (inactive); in experiment [12] (setting [18]), 1.06. The cell count in experiment [12] (setting [19]) was 10100; in experiment [12] (setting [20]) it was 12100.

With `N[C@@H](CC(=O)N1CCn2c(nnc2C(F)(F)F)C1)Cc1cc(F)c(F)cc1F`, the activity remaining in experiment [1] is 110% (inactive). For the same molecule, the fold change in experiment [12] (stronger effect = lower value, cell number ratio, induced over uninduced) is 0.907 (inactive); in [12] (setting [18]), 5.09. Moreover, the results for the cell count in experiment [12] (setting [19]) and in experiment [12] (setting [20]) were 11900 and 13100, respectively.

On to `C[n+]1cc2c3c(ccc2c2ccc4cc5c(cc4c21)OCO5)OCO3`, for which the inhibition in [4] came to 89.4%. For the same molecule, the aggregation ratio in [13] was 0.44. The score in experiment [5] was determined as 0.8. For the same molecule, the rescue above control in experiment [6] is -18. For the same molecule, in experiment [7], the cytochrome c release ratio worked out at 1.22. Further, in experiment [8], the inhibition of aggregation was -2.89%. Moreover, the glutamate uptake change in experiment [9] was -11.9%. In [11], this molecule registered an aggregation suppression score of 0.576. In addition, the activity remaining in experiment [1] was 97.5% (inactive). Also, the remaining activity in experiment [2] is 102% (inactive).

`Cc1cn[nH]c1`: the activity remaining in experiment [1] was 102% (inactive). For the same molecule, in experiment [2], the remaining activity is 121% (inactive).

For the molecule `CC(=O)NCCc1c[nH]c2ccc(O)cc12`, the activity remaining in experiment [1] is 113% (inactive). In addition, in experiment [2], the remaining activity is 106% (inactive).

On to `c1cc2c(cc1[C@H]1OC[C@H]3[C@@H]1CO[C@H]3c1ccc3c(c1)OCO3)OCO2`, for which the activity remaining in experiment [1] was 120% (inactive). Further, in experiment [14], the luciferase signal was 52 AU (inactive).

Regarding `C[C@@H]1CC[C@@]2(NC1)O[C@H]1C[C@H]3C4CC=C5C[C@@H](O)CC[C@]5(C)C4CC[C@]3(C)C1[C@@H]2C` (stereo partly drawn), in experiment [15], the parasite load remaining is 57% (inactive) and the viability amounted to 93.1%. Further, the activity remaining in experiment [1] was 118% (inactive).

As to `CC1(C)N([O-])[N+](=O)C1(C)Br` (stereo not drawn), in experiment [1], the activity remaining is 96.6% (inactive). In addition, in [14], the luciferase signal is 44 AU (inactive).

Turning to `Cc1cn([C@H]2C=C[C@@H](CO)O2)c(=O)[nH]c1=O`, the remaining activity in experiment [2] was 106% (inactive).

As to `C[C@H]1O[C@@H](O[C@H]2[C@@H](O)C[C@H](O[C@H]3[C@@H](O)C[C@H](O[C@H]4CC[C@]5(C)C6CC[C@]7(C)[C@@H](C8=CC(=O)OC8)CC[C@]7(O)C6CC[C@@H]5C4)O[C@@H]3C)O[C@@H]2C)C[C@H](O)[C@@H]1O` (stereo partly drawn), in [5], the score came to 1.05. In experiment [6], this molecule showed a rescue above control of -1.72. Also, the cytochrome c release ratio in experiment [7] is 1.31. Moreover, the inhibition of aggregation in [8] turned out to be 76%. In [9], the glutamate uptake change was found to be 5.63%. In experiment [10], this molecule yielded an inclusion score of 2. For the same molecule, the aggregation suppression score in [11] stood at 0.858. In addition, the activity remaining in [1] is 121% (inactive).

For the molecule `CC12CCCCC1(Br)[N+](=O)N2[O-]` (stereo not drawn), the activity remaining in experiment [1] was 108% (inactive). The luciferase signal in experiment [14] was 64 AU (inactive).

For the molecule `COc1cc2ncc(-c3ccccc3)nc2cc1OC`, the remaining activity in [2] is 120% (inactive).

For the molecule `CNC(C)[C@@H]1CC[C@@H](N)[C@@H](OC2[C@@H](N)C[C@@H](N)[C@H](OC3OC[C@](C)(O)[C@H](NC)[C@H]3O)[C@H]2O)O1` (stereo partly drawn), the parasite load remaining in [15] was 99.6% (inactive) and 66.4% (inactive). The viability in experiment [15] is 74.9% and 95.7%. Also, the activity remaining in experiment [1] is 116% (inactive). In addition, the fold change in experiment [12] (stronger effect = lower value) is 0.833 (inactive); in [12] (setting [18]), 0.842. For the same molecule, the figures for the cell count in experiment [12] (setting [19]) and in experiment [12] (setting [20]) were 10800 and 13000, respectively.

Consider `CC(=O)SCC[N+](C)(C)C`, for which the remaining activity in experiment [2] was 117% (inactive).

`CO[C@H]1[C@H](O)[C@H](O[C@H]2CC[C@]3(C)C4CC[C@]5(C)C(C6=CC(=O)OC6)CC[C@]5(O)C4CC[C@@H]3C2)O[C@@H](C)[C@@H]1O` (stereo partly drawn) gave a score in experiment [5] of 1.23. In addition, the rescue above control in experiment [6] is -1.89. In experiment [7], the cytochrome c release ratio worked out at 0.83. Moreover, in [8], the inhibition of aggregation stood at 94.4%. Further, the glutamate uptake change in [9] is -17.6%. This molecule registered an inclusion score in [10] of 2. In experiment [11], this molecule yielded an aggregation suppression score of 1.46. Further, the activity remaining in experiment [1] was 93.6% (inactive).

As to `CCC(C)C(=O)O[C@H]1[C@H](O)C2C(CN3CC(C)CCC3[C@@]2(C)O)C2C[C@]34O[C@]5(O)C(OC(=O)C(C)(O)C(C)O)CC[C@@]3(C)C5C(OC(C)=O)[C@@H](OC(C)=O)C4[C@@]21O` (stereo partly drawn), in [4], the inhibition was found to be 19.1%. In experiment [5], this molecule came in with a score of 1.45. For the same molecule, the rescue above control in experiment [6] was -3.98. Further, the cytochrome c release ratio in [7] stood at 1. The inhibition of aggregation in experiment [8] is 1.96%. For the same molecule, in [9], the glutamate uptake change stood at 2.79%. Also, in experiment [10], the inclusion score worked out at 2. The same molecule yielded an aggregation suppression score in [11] of 1.75. In experiment [15], the parasite load remaining was 75% (inactive) and the viability worked out at 68.5%. Also, the activity remaining in experiment [1] was 107% (inactive).

In the case of `O=C(O)P(=O)(O)O`, the fluorescence slope change in experiment [16] is 95.2% (active). Further, the activity remaining in experiment [1] was 112% (inactive).

As to `Cc1cc(O)c2c(c1)C(=O)c1cc(O)cc(O)c1C2=O`, in [2], the remaining activity is 76.7% (inactive).

On to `CC[C@]12CCCN3CCc4c(n(c5ccccc45)[C@](O)(C(=O)OC)C1)[C@@H]32`, for which the survival in experiment [17] was 6.25 (inactive). Further, the activity remaining in [1] is 115% (inactive).

With `Cc1ccccc1CNc1ncnc2c1ncn2[C@@H]1O[C@H](CO)[C@@H](O)[C@H]1O`, in experiment [2], the remaining activity is 122% (inactive).

For `O=C(NC(=O)c1ccccc1Cl)Nc1ccc(OC(F)(F)F)cc1`, the activity remaining in experiment [1] is 118% (inactive). In addition, in experiment [14], the luciferase signal was 68 AU (inactive).

For the molecule `COc1ccc2c(c1OC)C(=O)O[C@@H]2[C@@H]1c2cc3c(cc2CCN1C)OCO3`, in experiment [15], the parasite load remaining was 190% (inactive) and the viability was found to be 68.5%. The activity remaining in experiment [1] is 113% (inactive).

Consider `COc1ccc2c(c1OC)C(=O)O[C@H]2[C@H]1c2cc3c(cc2CCN1C)OCO3`, for which, in [4], the inhibition is -1.71%. This molecule registered a score in experiment [5] of 1.46. In addition, in experiment [6], the rescue above control was -6.7. Further, the cytochrome c release ratio in [7] was 1.06. The inhibition of aggregation in [8] was 71.9%. For the same molecule, the glutamate uptake change in experiment [9] was 13.5%. The molecule also yielded an inclusion score in [10] of 2. In experiment [11], this molecule displayed an aggregation suppression score of 1.24. Also, in [15], the parasite load remaining is 124% (inactive) and the viability turned out to be 70.9%. The activity remaining in experiment [1] is 127% (inactive). The luciferase signal in experiment [14] was 76 AU (inactive).
